In PubChem BioAssay (EPA / NIEHS) one finds outcome and AC50 data, which are given here for 40 compounds.

Activity calls are given as the source filed them. Rule for the calls: active = hit-call score of the fitted dose curve at least 0.9, where 1 is the maximum; inactive = score below 0.9.

Read-out in the test: Phosphatase and tensin (PTEN), PTEN (gene 5728)
The test is described as follows: LTEA_HepaRG_PTEN: Life Technologies and Expression Analysis (LTEA) Assay for Phosphatase and tensin (PTEN) using HepaRG (AID 2283523). The settings on record: mRNA level, 48 h; actives raise or lower the signal. The method, then: LTEA_HepaRG is a cell based, multiplexed-readout assay that uses HepaRG, a human liver cell line, with measurements taken at 48 hours after chemical dosing on a 96-well plate.LTEA_HepaRG_PTEN is one of 102 assay component(s) measured in the LTEA HepaRG cell culture assay. It is a marker of Cell proliferation, survival, death.Data from the assay component LTEA_HepaRG_PTEN was analyzed into 1 endpoint. This assay endpoint, LTEA_HepaRG_PTEN, was analyzed with bidirectional fitting relative to DMSO as the negative control and baseline of activity. Using a type of inducible reporter, measures of mRNA induction for gain or loss-of-signal activity can be used to understand regulation of transcription factor activity. To generalize the intended target to other relatable targets, this assay endpoint is annotated to the phosphatase intended target family, where the subfamily is dual-specific phosphatase.
A total of 1060 chemcials from the ToxCast library were tested in eight-point concentration-response experiments. Cell culture and cytotoxicity assays were conducted at Thermo Fisher Scientific's Custom Services facility (Madison, WI). A single lot of human HepaRG cells (Thermo Fisher Scientific, Frederick, MD) was used for the cell culture experiments. 96-well format collagen type I coated plates of human HepaRG cells were prepared using established methods. Briefly, cryopreserved HepaRG cells were thawed, plated at a density of approximately 100,000 cells/well in HepaRG Thaw, Plate, and General Purpose media (HPRG770, Thermo Fisher Scientific), and incubated for 48 hours. 0.5% DMSO was selected as vehicle control to balance the requisite need of DMSO in HepaRG cultures to maintain differentiation (for example, baseline metabolism, proportions of hepatocytes vs. cholangiocytes), while enabling further hepatic receptor pathway activation (for example, PXR and CAR) in response to chemical exposure. 48 hours after plating, the culture medium was replaced with HepaRG Serum-Free Incudtion Media. Cells were exposed to each test chemical in duplicate and maintained in CO2 incubators for another 48 hours. Chemical plates were thawed to room temperature and 200x concentrations of treatment groups were prepared. 8-point conentration-reponse curves were made with the highest exposure at 100 uM, followed by half-log dilutions, all in 0.5% DMSO. Each test plate contained variouse controls, induction positive controls (1mM phenobarbital), cytotoxicity positive controls ([…] aflatoxin B1), vehicle controls (0.5% DMSO), and total lysis controls (0.5% DMSO). Cell morphology images were taken using an Essen IncuCyte FLR automated microscope, with six 96-well plates imaged in about 24 minutes. Images were captured and exported and JPEG files. Spent culture media was transfered to black-well plates for the LDH assay, and remaining media was sorted at -80 C for later use. Cells were treated with RLT buffer and frozen until shipped for gene expression analysis. Total RNA was isolated from the cell suspension in 75 uL of Buffer RLT (Qiagen, Germantown, MD 20874) by Quintiles/Expression Analysis (Durham, NC) using a custom isolation procedure. Total RNA from each plate well was transferred to a preamplification plate. Fluidigm's 96.96 Dynamic ArrayTM (Fluidigm, Amsterdam, the Netherlands) technology was used for gene expression analyses by quantitative reverse transcription polymerase chain reaction (qRT-PCR, performed by Quintiles/Expression Analysis, Durham, NC)89. Standard TaqManTM Assays (Applied Biosystems/ThermoFisher Scientific, Foster City, CA) were used to assess the expression of 93 genes selected based on their selectivity and sensitivity to important hepatic receptors known to be modulated by environmental chemicals; importance in human hepatocyte functionality; and hepatotoxicity. […]
In the case of `Oc1ccc2c(c1)OC[C@@H](N1CCC(O)(c3ccc(F)cc3)CC1)[C@H]2O`, the compound was called inactive.
Same read-out and setting: for `O=c1[nH]cc(F)c(=O)[nH]1` the value was “inactive”; for `CC(=O)OCCOCCOCCOC(C)=O`, “inactive”; for `COc1ccc(C)cc1N`, “inactive”.
Same read-out and setting: for `Cc1oc(-c2ccccc2)nc1CCOc1cccc2c1ccn2CCC(=O)O` the value was “inactive”.
On the same count and under the same terms, for `O=c1c(O)c(-c2ccc(O)c(O)c2)oc2cc(O)cc(O)c12` the value was “inactive”; for `Nc1nc(N)c2nc(CNc3ccc(C(=O)N[C@@H](CCC(=O)O)C(=O)O)cc3)cnc2n1`, “inactive”.
As for `COc1cc(-c2nc(NC(=O)c3cc4cc(C)cc(C)c4n3CC(=O)O)sc2CCC2CCCCC2)c(OC)cc1Cl`, the AC50 is 16.8 µM (active).
As for `CNCc1cc(F)ccc1Oc1ccc(Cl)c(Cl)c1`, the result was inactive.
On the same count and under the same terms, for `C1CCC(SSC2CCCCC2)CC1` the value was “inactive”; for `CCCCCC(=O)O`, “inactive”.
For `CCOC(=O)CCC(=O)OCC`, the AC50 was 81.2 µM (active).
For the compound `CC(=O)C(C)=CC1C(C)=CCCC1(C)C` (stereo not given), the result was inactive.
Same read-out and setting: for `c1cc(-c2ccncc2)ccn1` the value was “inactive”.
Still for that read-out and setting: for `Cc1ccc(C(C)C)c(O)c1` the value was “inactive”; for `CC(=O)OC/C=C(\C)CCC=C(C)C`, “inactive”.
Same read-out and setting: for `CC1(C)CC(N=C=O)CC(C)(CN=C=O)C1` (stereo not given) the value was “inactive”.
In the case of `O=[N+]([O-])C(CO)(CO)CO`, the compound was called inactive.
On the same count and under the same terms, for `CNC(=O)[C@H]1O[C@@H](n2cnc3c(NCc4cc(Cl)ccc4OCc4cc(C)no4)ncnc32)[C@H](O)[C@@H]1N` the value was “inactive”; for `O=C(N[C@@H](Cc1ccccc1)[C@@H](O)C(=O)N1C[C@@H](O)[C@@H](O)C1)c1cc2cc(Cl)ccc2[nH]1`, “inactive”.
The same measure, in the same setting: for `CCCCN(CCCC)CCCC` the value was “inactive”.
Still for that read-out and setting: for `Cc1ccc(N(C)C)cc1` the value was “inactive”; for `C=CCOC(=O)c1ccccc1C(=O)OCC=C`, “inactive”; for `CCCCCCCC=O`, “inactive”.
For `CCCCCCCCCCCC(=O)OC`, the call was inactive.
Still for that read-out and setting: for `CCCCCCCCCCCCCCCC` the value was “inactive”.
Still for that read-out and setting: for `C=CCc1ccc(O)c(OC)c1` the value was “inactive”.
Still for that read-out and setting: for `COc1cc(C=O)ccc1O` the value was “inactive”.
As for `CCCc1cc(=O)[nH]c(=S)[nH]1`, the compound was classed as inactive.
On the same count and under the same terms, for `CCCCCCCCCCO` the value was “inactive”; for `COc1cc(S(=O)(=O)O)c(C)cc1N=Nc1c(O)ccc2cc(S(=O)(=O)O)ccc12`, “inactive”; for `CCCCCCCCCCCCCO`, “inactive”.
Still for that read-out and setting: for `CN1CCCC1=O` the value was “inactive”.
The same measure, in the same setting: for `C[Si]1(C)O[Si](C)(C)O[Si](C)(C)O[Si](C)(C)O1` the value was “inactive”.
Consider `C[C@]12C=CC(=O)C=C1CC[C@@H]1[C@@H]2C(=O)C[C@@]2(C)[C@H]1CC[C@]2(O)C(=O)CO`, for which the compound was classed as inactive.
Still for that read-out and setting: for `CC1(C)NC(=O)NC1=O` the value was “inactive”; for `CCc1c(C(=O)NN2CCCCC2)nn(-c2ccc(Cl)cc2Cl)c1-c1ccc(Br)cc1`, “inactive”.
Regarding `Cc1cccc(C)c1O`, the outcome was inactive.
The same measure, in the same setting: for `Cc1c(C(=O)O)c(O)cc2c1C(=O)c1c(O)c([C@@H]3O[C@H](CO)[C@@H](O)[C@H](O)[C@H]3O)c(O)c(O)c1C2=O` the value was “inactive”; for `NCC1(Cc2noc(=O)[nH]2)CCCCC1`, “inactive”.
